Among all 39,000 compounds or so, about 3,300 (8.5%) were called active. For the sample, actives were picked, then their nearest neighbours and some compounds at random.

Experimental findings from the antibiotic and cytotoxicity screens of Wong et al. (2023) are described below.

The experiment deals with HepG2. Nature of the experiment: cytotoxicity call (relative viability < 0.9). Conditions: 10 µM.
In the case of `C[C@H](CO)N1C[C@H](C)[C@@H](CN(C)C(=O)Nc2ccc3c(c2)OCO3)OCCCC[C@H](C)Oc2ccc(NC(=O)NC3CCCCC3)cc2C1=O`, the cytotoxicity call is “inactive”.

Consider `CCC1OC(=O)C(C)C(OC2CC(C)(OC)C(O)C(C)O2)C(C)C(OC2OC(C)CC(N(C)C)C2O)C(C)(O)CC(C)CN(C)C(C)C(O)C1(C)O` (stereo unspecified), for which the cytotoxicity call is “inactive”.

On to `CCc1ccc(NC(=N)N=C(N)N)cc1`, for which the cytotoxicity call is “inactive”.

For the compound `C[C@@H]1CN([C@H](C)CO)C(=O)c2cccc(NC(=O)c3ccc(-c4nccs4)cc3)c2O[C@@H]1CN(C)Cc1ccc(C(F)(F)F)cc1`, the cytotoxicity call is “active”.

Turning to `COc1ccc(CN(C)C[C@@H]2Oc3c(NC(=O)CCCCCC(=O)Nc4ccccc4N)cccc3C(=O)N([C@@H](C)CO)C[C@H]2C)cc1`, the cytotoxicity call is “inactive”.

Take `O=c1c(O)c(-c2ccccc2)oc2ccccc12`: the cytotoxicity call is “inactive”.

For `CCCC(=O)Nc1ccc2c(c1)OC[C@H](C)N(Cc1ccc(-c3ccccn3)cc1)C[C@@H](C)[C@H](OC)CN(C)C2=O`, the cytotoxicity call is “inactive”.

Turning to `CCNc1nc(NCC)nc(OCC#N)n1`, the cytotoxicity call was “inactive”.

As for `COc1ccc(NC(=O)Nc2ccc3c(c2)CC(=O)N([C@@H](C)CO)C[C@H](C)[C@@H](CN(C)Cc2ccc(Cl)c(Cl)c2)O3)cc1`, the cytotoxicity call is “active”.

In the case of `Cc1ccc(S(=O)(=O)N(C)C[C@H]2OCCCC[C@@H](C)Oc3ccc(NC(=O)Nc4ccc(C(F)(F)F)cc4)cc3C(=O)N([C@H](C)CO)C[C@@H]2C)cc1`, the cytotoxicity call was “inactive”.

For the compound `COc1ccc(CN(C)C[C@H]2OCCCC[C@@H](C)Oc3ccc(NC(=O)NC4CCCCC4)cc3C(=O)N([C@H](C)CO)C[C@@H]2C)cc1`, the cytotoxicity call is “inactive”.

`O=C(C[C@@H]1CC=CCC[C@@H](Cc2ccc(F)cc2)C(=O)OC[C@H](Cc2c[nH]c3ccccc23)NC1=O)N[C@@H](CO)Cc1ccccc1`: the cytotoxicity call was “active”.

Take `COC(=O)[C@@]12CC[C@@H](C)[C@@H](C)[C@@H]1C1=CC[C@H]3[C@@]4(C)CC[C@@H](OC(C)=O)C(C)(C)[C@@H]4CC[C@@]3(C)[C@@]1(C)CC2`: the cytotoxicity call is “inactive”.

As for `CC(=O)OC1CC23CC24CCC(OC2OCC(O)C(O)C2O)C(C)(C)C4CCC3C2(C)CC3OC4(CC(C)C3C12C)OC(O)C1(C)OC41` (stereo unspecified), the cytotoxicity call is “inactive”.

In the case of `Cc1cc(-c2ccc(N=Nc3ccc4c(S(=O)(=O)[O-])cc(S(=O)(=O)[O-])c(N)c4c3O)c(C)c2)ccc1N=Nc1ccc2c(S(=O)(=O)[O-])cc(S(=O)(=O)[O-])c(N)c2c1O.[Na+].[Na+].[Na+].[Na+]`, the cytotoxicity call was “active”.

For `CN(C)CC(=O)N[C@@H]1CC[C@H](CC(=O)O)O[C@@H]1CO`, the cytotoxicity call was “inactive”.

In the case of `C[C@@H]1CN([C@H](C)CO)C(=O)c2cccc(NC(=O)Nc3ccc(F)cc3)c2O[C@@H]1CN(C)S(=O)(=O)c1cn(C)cn1`, the cytotoxicity call is “inactive”.

On to `C[C@@H]1CN([C@H](C)CO)C(=O)c2cc(NC(=O)Cc3ccccc3)ccc2O[C@@H]1CN(C)Cc1ccc(C(=O)Nc2ccccc2N)cc1`, for which the cytotoxicity call was “inactive”.

With `CNC[C@@H]1Oc2ccc(NS(=O)(=O)c3cn(C)cn3)cc2CC(=O)N([C@H](C)CO)C[C@@H]1C`, the cytotoxicity call is “inactive”.

Regarding `CN(C)CC(=O)N[C@H]1CC[C@H](CCNC(=O)C2CCC2)O[C@H]1CO`, the cytotoxicity call is “inactive”.

In the case of `C[C@@H]1CN([C@H](C)CO)C(=O)c2cccc(NC(=O)C3CCCCC3)c2O[C@H]1CN(C)Cc1ccc(Cl)c(Cl)c1`, the cytotoxicity call was “inactive”.

For the compound `COc1ccc(S(=O)(=O)N(C)C[C@@H]2OCCCC[C@@H](C)Oc3ccc(NC(=O)Nc4ccccc4)cc3C(=O)N([C@@H](C)CO)C[C@@H]2C)cc1`, the cytotoxicity call was “inactive”.

Turning to `C[C@H]1CN([C@@H](C)CO)C(=O)c2cc(C#CCN(C)C)cnc2O[C@H]1CN(C)C(=O)Nc1cccc(F)c1`, the cytotoxicity call was “inactive”.

For the compound `Cn1c(=O)[nH]c(=O)c2c(=O)cc[nH]c21`, the cytotoxicity call was “inactive”.

Consider `COCC#Cc1ccc2c(c1)O[C@@H](CN(C)S(=O)(=O)c1cccc(OC)c1)[C@H](C)CN([C@@H](C)CO)S2(=O)=O`, for which the cytotoxicity call is “inactive”.

Regarding `C[C@@H]1CN([C@H](C)CO)C(=O)c2cc(NS(=O)(=O)c3cccs3)ccc2O[C@@H]1CN(C)Cc1ccc(Oc2ccccc2)cc1`, the cytotoxicity call is “active”.

`COc1ccc([Si](C)(C)[C@@H]2[C@@H](CCn3cc([C@H](O)c4ccccc4)nn3)O[C@]3(C(=O)N(C)c4c(Br)cc(C)cc43)[C@H]2C)cc1`: the cytotoxicity call was “inactive”.

Take `CN1CCC(=C2c3ccccc3CCc3sccc32)CC1.O=C(O)CC(O)C(=O)O`: the cytotoxicity call is “inactive”.

As to `C[C@@H]1CN([C@H](C)CO)C(=O)Cc2cc(NC(=O)CCC(F)(F)F)ccc2O[C@@H]1CN(C)Cc1ccc(C(F)(F)F)cc1`, the cytotoxicity call is “inactive”.

On to `C[C@@H]1CCCCO[C@@H](CN(C)C(=O)c2ccccc2)[C@H](C)CN([C@H](C)CO)C(=O)c2cc(NC(=O)Nc3ccc(C(F)(F)F)cc3)ccc2O1`, for which the cytotoxicity call was “inactive”.

As for `C[C@H](O)C#Cc1ccc2c(c1)O[C@@H](CN(C)C)[C@@H](C)CN([C@@H](C)CO)S2(=O)=O`, the cytotoxicity call is “inactive”.

Turning to `CC(C)(C)[S@](=O)N1Cc2cc(C(=O)NCc3ccc4c(c3)OCO4)nc(-c3cccc(-c4ccncc4)c3)c2[C@@H]1CCO`, the cytotoxicity call is “inactive”.

Regarding `CC(C)CNc1nc(=O)cn[nH]1`, the cytotoxicity call is “active”.

On to `CC1OC(OC2C(O)CC(OC3C(O)CC(OC4CCC5(C)C(CCC6C5CCC5(C)C(C7=CC(=O)OC7)CCC65O)C4)OC3C)OC2C)CC(O)C1O` (stereo unspecified), for which the cytotoxicity call is “active”.

As for `COc1ccc(NC(=O)Nc2ccc3c(c2)C(=O)N([C@@H](C)CO)C[C@H](C)[C@@H](CN(C)Cc2ccc(C(F)(F)F)cc2)OCCCC[C@H](C)O3)cc1`, the cytotoxicity call was “inactive”.

For `Cc1ccc(S(=O)(=O)N(C)C[C@H]2Oc3cc(C#Cc4ccccc4)ccc3S(=O)(=O)N([C@H](C)CO)C[C@@H]2C)cc1`, the cytotoxicity call was “inactive”.

For the compound `CC[C@@H](C)[C@H]1O[C@@]2(CC[C@@H]1C)C[C@H]1C[C@@H](CC=C(C)[C@@H](O[C@H]3C[C@@H](OC)[C@@H](O[C@H]4C[C@@H](OC)[C@@H](O)[C@@H](C)O4)[C@@H](C)O3)[C@@H](C)C=CC=C3CO[C@H]4[C@@H](O)C(C)=C[C@@H](C(=O)O1)[C@]34O)O2.CO[C@H]1C[C@@H](O[C@@H]2[C@@H](OC)C[C@@H](O[C@@H]3C(C)=CC[C@@H]4C[C@@H](C[C@@]5(CC[C@@H](C)[C@H](C(C)C)O5)O4)OC(=O)[C@@H]4C=C(C)[C@H](O)[C@@H]5OCC(=CC=C[C@@H]3C)[C@@]45O)O[C@@H]2C)O[C@@H](C)[C@@H]1O`, the cytotoxicity call was “active”.

With `C[C@H]1CN([C@@H](C)CO)C(=O)c2ccccc2-c2ccccc2CO[C@@H]1CN(C)Cc1ccccc1C(F)(F)F`, the cytotoxicity call is “inactive”.

As to `Cc1cc2nc3c(=O)[nH]c(=O)nc-3n(C[C@H](O)[C@H](O)[C@H](O)COP(=O)(O)O)c2cc1C`, the cytotoxicity call was “inactive”.

Consider `O=C(OC[C@H]1O[C@@H](OC(=O)c2cc(O)c(O)c(O)c2)[C@H](O)[C@@H](OC(=O)c2cc(O)c(O)c(O)c2)[C@@H]1O)c1cc(O)c(O)c(O)c1`, for which the cytotoxicity call was “active”.

In the case of `COCC(=O)N1CC[C@]2(CC(C(=O)NCc3cnc(C)cn3)=NO2)C1`, the cytotoxicity call is “inactive”.
